In PubChem BioAssay:
The source made the active and inactive calls. Unless noted, the rule behind the calls is not given here.

Assays:
[1] = compounds binding Alexa647 anti-His antibody – biochemical, small-molecule microarray, 635 nm fluorescence, artefact control for SMM control protein annotation, primary screen (AID 1128); details: higher = more signal;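 note: score merges feature fluorescence with signal-to-noise for each printed compound spot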
[2] = test system: Human papillomavirus type 1a E7 protein (residues 1-88); experiment: HPV1a E7 small-molecule binders, primary screen, biochemical, small-molecule microarray, residues 1-88, 635 nm (AID 1129); details: small-molecule microarray binding, fluorescence 635 nm; higher = more signal
[3] = target: Focal adhesion kinase 1 (Homo sapiens) (UniProt Q05397); experiment: PTK2 protein binding on printed compound slides – biochemical, small-molecule microarray, 635/667 nm fluorescence, BSA, DTT, primary screen (AID 1130); details: 635 nm fluorescence, higher = more signal;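 note: composite of spot emission at 667 nm and signal to noise over triplicate slides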
Chain of Focal adhesion kinase 1 (Homo sapiens) (Q05397 whole entry, looked up): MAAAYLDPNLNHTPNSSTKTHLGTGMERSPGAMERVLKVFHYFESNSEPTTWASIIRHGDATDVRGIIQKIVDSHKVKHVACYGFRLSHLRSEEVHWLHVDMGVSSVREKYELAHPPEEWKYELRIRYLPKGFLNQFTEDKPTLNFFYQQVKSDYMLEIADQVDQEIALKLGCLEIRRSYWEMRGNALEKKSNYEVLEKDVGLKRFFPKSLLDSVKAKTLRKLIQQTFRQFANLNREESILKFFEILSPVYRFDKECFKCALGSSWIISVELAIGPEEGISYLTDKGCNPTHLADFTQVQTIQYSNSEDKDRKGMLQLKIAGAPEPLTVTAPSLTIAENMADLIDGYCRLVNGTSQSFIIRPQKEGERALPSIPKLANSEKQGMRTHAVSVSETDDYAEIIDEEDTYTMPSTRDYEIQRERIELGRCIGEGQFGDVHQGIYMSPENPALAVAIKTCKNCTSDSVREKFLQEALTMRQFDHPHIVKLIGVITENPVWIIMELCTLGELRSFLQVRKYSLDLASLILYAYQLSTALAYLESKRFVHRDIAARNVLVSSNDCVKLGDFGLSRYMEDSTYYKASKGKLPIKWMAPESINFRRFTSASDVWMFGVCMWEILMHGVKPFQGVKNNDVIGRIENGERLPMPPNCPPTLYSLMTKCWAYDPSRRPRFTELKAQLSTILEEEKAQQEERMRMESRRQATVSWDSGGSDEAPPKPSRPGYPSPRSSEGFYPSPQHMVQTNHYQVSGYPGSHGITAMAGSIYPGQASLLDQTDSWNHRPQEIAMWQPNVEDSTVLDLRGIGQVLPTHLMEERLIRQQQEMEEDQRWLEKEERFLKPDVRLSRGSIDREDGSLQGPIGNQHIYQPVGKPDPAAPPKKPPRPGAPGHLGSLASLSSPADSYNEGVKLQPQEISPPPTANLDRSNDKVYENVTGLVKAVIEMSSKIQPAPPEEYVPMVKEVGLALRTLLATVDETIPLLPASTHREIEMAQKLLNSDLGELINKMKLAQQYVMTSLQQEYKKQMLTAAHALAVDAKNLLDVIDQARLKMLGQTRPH

[4] = test system: Fibrinogen (Alexa647-labelled); experiment: Alexa647-fibrinogen binding to printed small molecules – biochemical, small-molecule microarray, 635/667 nm fluorescence, artefact control for SMM control-protein annotation, profiling panel (AID 1131); details: fibrinogen-A647 binding fluorescence, higher = more signal;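 note: z-score merges 667 nm fluorescence with per-spot signal-to-noise over triplicate slides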
[5] = target: Follistatin (Homo sapiens) (UniProt P19883); experiment: FST protein binding to printed compounds – biochemical, small-molecule microarray, 635/667 nm fluorescence, primary screen (AID 1132); details: 635 nm fluorescence, higher = more signal
Chain of Follistatin (Homo sapiens) (P19883 whole entry, looked up): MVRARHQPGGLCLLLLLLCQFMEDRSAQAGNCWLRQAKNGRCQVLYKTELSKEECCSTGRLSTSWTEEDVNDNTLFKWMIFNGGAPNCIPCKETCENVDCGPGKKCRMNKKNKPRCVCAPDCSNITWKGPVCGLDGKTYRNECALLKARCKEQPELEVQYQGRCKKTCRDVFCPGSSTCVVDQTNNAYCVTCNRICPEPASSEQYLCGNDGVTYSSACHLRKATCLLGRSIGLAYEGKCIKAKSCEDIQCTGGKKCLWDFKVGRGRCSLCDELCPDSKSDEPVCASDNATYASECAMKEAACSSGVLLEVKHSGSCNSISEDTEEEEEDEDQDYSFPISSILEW

[6] = target: Fibroblast growth factor 2 (Homo sapiens) (UniProt P09038); experiment: basic fibroblast growth factor binding to printed compounds – biochemical, small-molecule microarray, 635/667 nm fluorescence, primary screen (AID 1133); details: FGF2, fluorescence 635/667, higher = more signal
Chain of Fibroblast growth factor 2 (Homo sapiens) (P09038 whole entry, looked up): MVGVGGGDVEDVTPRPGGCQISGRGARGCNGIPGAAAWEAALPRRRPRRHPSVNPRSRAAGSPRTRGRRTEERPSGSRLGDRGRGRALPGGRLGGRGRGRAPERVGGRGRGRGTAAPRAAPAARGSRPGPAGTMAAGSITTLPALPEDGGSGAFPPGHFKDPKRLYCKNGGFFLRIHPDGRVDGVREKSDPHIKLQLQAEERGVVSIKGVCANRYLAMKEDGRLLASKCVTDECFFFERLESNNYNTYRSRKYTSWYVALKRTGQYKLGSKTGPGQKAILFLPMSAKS

[7] = JC-1 mitochondrial potential readout, lung cancer cells – cell-based, A549, JC-1 fluorescence, basal, 24 h, 100 nL, profiling panel (AID 1138); details: higher = more signal;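 note: A549 lung adenocarcinoma cells under basal conditions with no added stimulus; test concentration not given here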
Lefty1 = Lefty1 protein binding to printed compounds – biochemical, small-molecule microarray, 635/667 nm fluorescence, primary screen (AID 1139); details: fluorescence 635/667, higher = more signal
[8] = test system: wheat germ agglutinin (Triticum aestivum), Alexa647-labelled; experiment: Alexa647-WGA lectin binding to printed small molecules – biochemical, small-molecule microarray, 635/667 nm fluorescence, artefact control for SMM control-protein annotation, profiling panel (AID 1140); details: WGA-A647 binding, 635 nm fluorescence, higher = more signal;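 note: score merges 667 nm feature emission with signal to noise over triplicate slides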
[9] = target: Luciferin 4-monooxygenase (Photinus pyralis) (UniProt P08659); experiment: inhibition of purified Photinus pyralis luciferase – biochemical, luminescence, purified enzyme, 2006 set, primary screen (AID 1141); details: purified firefly luciferase, SteadyGlo luminescence, 30 min; higher = more signal, called active from +8 up or from −8 down;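 note: cell-free assay with purified firefly luciferase at 100 ng per well in PBS; test concentration not given here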
Chain of Luciferin 4-monooxygenase (Photinus pyralis) (P08659 whole entry, looked up): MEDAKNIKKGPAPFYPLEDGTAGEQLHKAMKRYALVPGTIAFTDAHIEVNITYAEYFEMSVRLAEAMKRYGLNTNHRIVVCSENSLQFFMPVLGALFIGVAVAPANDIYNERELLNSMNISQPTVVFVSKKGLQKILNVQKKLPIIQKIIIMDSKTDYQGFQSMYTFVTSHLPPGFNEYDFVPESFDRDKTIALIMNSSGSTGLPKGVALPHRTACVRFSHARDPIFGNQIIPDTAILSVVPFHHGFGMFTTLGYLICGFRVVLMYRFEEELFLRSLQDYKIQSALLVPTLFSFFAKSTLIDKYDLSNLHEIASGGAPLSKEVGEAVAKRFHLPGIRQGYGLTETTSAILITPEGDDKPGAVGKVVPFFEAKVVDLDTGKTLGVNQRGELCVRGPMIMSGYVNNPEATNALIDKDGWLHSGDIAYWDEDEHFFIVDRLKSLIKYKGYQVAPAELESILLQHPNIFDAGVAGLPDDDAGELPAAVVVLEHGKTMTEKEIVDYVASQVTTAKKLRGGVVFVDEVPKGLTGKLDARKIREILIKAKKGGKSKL

[10] = test system: Wnt5a (protein binding on small-molecule microarray); experiment: small molecules binding Wnt5a protein – biophysical, small-molecule microarray, 635/667 nm fluorescence, primary screen (AID 1142); details: 635 nm fluorescence, higher = more signal;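 note: fluorescence read at 667 nm with signal to noise per printed feature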
[11] = ATP-based viability of Huh7 replicon cells – cell-based, CellTiter-Glo luminescence, basal, 48 h, cytotoxicity control for HCV replication inhibitor project, primary screen (AID 1143); details: higher = more signal, called active from +8 up or from −8 down;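 note: Huh7 hepatoma cells carrying a hepatitis C replication reporter with no stimulus; test concentration not given here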
[12] = Pseudomonas biofilm growth suppression – PAO1 strain, BacTiter-Glo luminescence, LB-PBS, primary screen (AID 1144); details: P. aeruginosa PAO1 biofilm, 12 h, higher = more signal
[13] = basal CRE-LacZ reporter activity in PC12 – cell-based, unstimulated, primary screen (AID 1145); details: no forskolin, luminescence, 4.5 h, higher = more signal, called active from +8 up or from −8 down
[14] = forskolin-driven CRE-LacZ activity in PC12 – cell-based, CRE-LacZ reporter, forskolin-stimulated, primary screen (AID 1146); details: luminescence, 4.5 h, higher = more signal, called active from +8 up or from −8 down;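 note: PC12 cells with 6xCRE LacZ reporter stimulated by forskolin 10 µM; beta-galactosidase reporter signal reflecting CREB driven transcription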
[15] = target: Streptavidin (Streptomyces avidinii) (UniProt P22629); experiment: compounds binding control protein streptavidin – biophysical, small-molecule microarray, 635/667 nm fluorescence, artefact control for SMM compound annotation, primary screen (AID 1147); details: higher = more signal;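 note: signal reflects streptavidin binding to arrayed compounds as a control protein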
Chain of Streptavidin (Streptomyces avidinii) (P22629 whole entry, looked up): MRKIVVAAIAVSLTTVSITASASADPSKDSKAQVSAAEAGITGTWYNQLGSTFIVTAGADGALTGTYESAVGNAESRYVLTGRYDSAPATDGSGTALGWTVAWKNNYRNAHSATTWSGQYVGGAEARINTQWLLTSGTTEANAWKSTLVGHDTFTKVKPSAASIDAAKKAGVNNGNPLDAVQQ

[16] = probe aInhba binding on compound microarray – biochemical, small-molecule microarray, 635/667 nm fluorescence, primary screen (AID 1148); details: higher = more signal;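 note: score merges 667nm spot fluorescence with signal-to-noise for antibody binding to printed compounds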
Torsin-1A (Homo sapiens) [17] = target: Torsin-1A (Homo sapiens) (UniProt O14656); experiment: TOR1A wild-type binding on microarray – cell lysate, small-molecule microarray, lysate, 635/667 nm, primary screen (AID 1149); details: COS7 hTOR1A-WT lysate, 635 nm fluorescence, higher = more signal
Chain of Torsin-1A (Homo sapiens) (O14656 whole entry, looked up): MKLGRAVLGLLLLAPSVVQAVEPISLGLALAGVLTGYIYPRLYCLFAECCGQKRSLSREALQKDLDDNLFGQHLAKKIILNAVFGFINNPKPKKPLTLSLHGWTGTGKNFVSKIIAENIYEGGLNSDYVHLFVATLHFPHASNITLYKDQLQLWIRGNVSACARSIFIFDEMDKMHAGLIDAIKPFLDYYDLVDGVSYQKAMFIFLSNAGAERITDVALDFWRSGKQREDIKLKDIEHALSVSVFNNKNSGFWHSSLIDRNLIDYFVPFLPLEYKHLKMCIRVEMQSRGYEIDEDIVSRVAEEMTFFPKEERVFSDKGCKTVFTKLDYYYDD

Torsin-1A (Homo sapiens) [18] = target: Torsin-1A (Homo sapiens) (UniProt O14656); experiment: torsin A mutant lysate binding on microarrays – cell lysate, small-molecule microarray, COS7 lysate, 635/667 nm fluorescence, primary screen (AID 1150); details: COS7 hTOR1A mutant lysate, 635 nm fluorescence, higher = more signal;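 note: score pools 667 nm emission and signal to noise measuring lysate protein binding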
[19] = test system: Sonic hedgehog protein (Shh); experiment: Sonic hedgehog microarray binding compounds – biochemical, small-molecule microarray, 635/667 nm fluorescence, primary screen (AID 1151); details: 635 nm fluorescence, higher = more signal;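 note: Shh protein binding to compounds spotted on small-molecule microarray slides; score combines spot fluorescence intensity with signal-to-noise across triplicate slides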

SMILES | composite z-score [1] | composite z-score [2] | composite z-score [3] | composite z-score [4] | composite z-score [5] | composite z-score [6] | z-score [7] | composite z-score (Lefty1) | composite z-score [8] | z-score [9] | composite z-score [10] | z-score [11] | z-score [12] | z-score [13] | z-score [14] | composite z-score [15] | composite z-score [16] | composite z-score (Torsin-1A (Homo sapiens) [17]) | composite z-score (Torsin-1A (Homo sapiens) [18]) | composite z-score [19]
O=C1[C@H]2[C@H]3[C@H](O)[C@H](O)CC(=NOCc4ccccc4)[C@@H]3CC[C@H]2C(=O)N1c1ccc(F)cc1F | -0.0523 | -0.406 | 0.757 | 0.416 | 0.072 | 0.359 | -0.332 | -0.0459 | -0.141 | 0.0336 (inactive) | -0.0167 | -1.69 (inactive) | -1 (inactive) | -0.469 (inactive) | -0.445 (inactive) | 0.0494 | -0.104 | -0.111 | -0.153 | 0.068
CC(=O)OC[C@H]1O[C@H](CCON=C2[C@H]3CCn4c(=O)n(-c5ccccc5)c(=O)n4[C@H]3[C@H](O)[C@@H]3O[C@H]23)C=C[C@@H]1OC(C)=O | -0.405 | -0.169 | -0.749 | 0.366 | 0.334 | 0.594 | -0.297 | 0.397 | -0.0229 | 0.416 (inactive) | 0.282 | -1.89 (inactive) | 2.23 (inactive) | -0.152 (inactive) | -0.0763 (inactive) | -0.0465 | -0.0791 | -0.299 | 0.0319 | 0.789
CCN1C(=O)[C@H]2[C@H]3[C@H](O)[C@H](O)CC(=O)[C@H]3CC[C@H]2C1=O | 0.463 | 0.809 | 0.0493 | 0.861 | 0.486 | 0.485 | -0.335 | 0.559 | 0.145 | -0.371 (inactive) | 0.113 | 0.89 (inactive) | -0.212 (inactive) | -0.293 (inactive) | -0.733 (inactive) | -0.0154 | -0.225 | 1.06 | 0.386 | 0.593
C[n+]1ccc(-c2ccc(CO)cc2)cc1 | 0.658 | -0.676 | -0.332 | -0.168 | 1.55 | 1.35 | -0.666 | 1.61 | 1.48 | -0.288 (inactive) | -0.0113 | 0.0559 (inactive) | 0.466 (inactive) | 0.919 (inactive) | 0.723 (inactive) | 2.72 | -0.0209 | 0.565 | 1.67 | 2.14
CO[C@H]1COC(=O)CC=C[C@@H](C)[C@H](OC)COC(=O)[C@@H]2CCCN2C(=O)CC=C[C@@H]1C | 0.118 | -0.834 | -0.145 | -1.02 | 1.39 | 1.01 | 0.0624 | 1.57 | -0.483 | -0.813 (inactive) | -0.0779 | 0.192 (inactive) | 0.474 (inactive) | 0.251 (inactive) | -0.759 (inactive) | -0.407 | -0.186 | 1.72 | 2.49 | 2.18
CC(C)CON=C1[C@H]2CCn3c(=O)n(Cc4cc5c(cc4Cl)OCO5)c(=O)n3[C@H]2[C@H](O)[C@@H]2O[C@H]12 | 0.158 | 0.489 | 0.217 | 0.172 | 0.768 | 0.42 | -0.937 | 0.452 | -0.121 | 0.748 (inactive) | 0.26 | -2.89 (inactive) | 0.376 (inactive) | 1.87 (inactive) | 0.819 (inactive) | 1.49 | -0.0332 | 1.39 | 0.49 | 0.504
CO[C@H]1COC(=O)[C@@H]2CCCN2C(=O)CC=C[C@@H](C)[C@H](OC)COC(=O)[C@@H](OCc2ccccc2)C=C[C@@H]1C | -0.228 | -1.15 | 0.0122 | -0.557 | 1.27 | 1.02 | 0.0486 | 1.5 | -0.83 | 0.168 (inactive) | -0.0628 | -3.36 (inactive) | -0.576 (inactive) | 1.15 (inactive) | -0.166 (inactive) | -0.0601 | -0.407 | 1.32 | 0.855 | 1.89
CC=CC1=C(CO)C(=O)[C@@H]2O[C@@H]2C1=O | 0.366 | -0.385 | -0.681 | -0.328 | 1.44 | 1.89 | -1.06 | 1.34 | -0.173 | -0.78 (inactive) | 0.189 | -1.02 (inactive) | -0.36 (inactive) | 0.0178 (inactive) | 3.64 (inactive) | -0.842 | -0.128 | 0.0039 | -0.579 | 1.72
O=C1C[C@@H](O)[C@@H](O)[C@@H]2[C@@H]3C(=O)N(C[C@@H]4CCCO4)C(=O)[C@@H]3CC[C@H]12 | 0.284 | 0.569 | -0.266 | 0.684 | 0.236 | 0.538 | 0.991 | 0.548 | 0.085 | -0.635 (inactive) | 0.288 | 0.114 (inactive) | 0.54 (inactive) | 0.517 (inactive) | -0.105 (inactive) | 0.168 | -0.128 | 0.34 | 0.068 | 0.46
C[C@@H]1CC[C@H]2C(=O)O[C@@H](Cc3ccccc3)CN2[C@H]1c1ccc(Br)cc1 | 2.07 | 0.688 | 0.217 | 0.376 | 0.397 | 0.297 | 0.362 | 0.495 | 0.526 | 0.178 (inactive) | -0.0729 | -0.309 (inactive) | 0.502 (inactive) | 0.583 (inactive) | -0.143 (inactive) | -0.0253 | -0.133 | 0.433 | 0.533 | 0.656
